Test results reported in PubChem BioAssay AID504339 (National Center for Advancing Translational Sciences (NCATS), 2011).
About 17,000 (4.4%) of roughly 390,000 compounds were called active. Another 8% or so got no clear call; they are omitted. The sample holds actives, similar compounds and a random draw of the others, so the mix is not that of the screen. Values without a mark were called inactive. The call rests on the fitted dose curve; in most records, active means well fitted inhibition curve with a large enough effect; inconclusive means small, poorly fitted or top-dose-only effect; inactive means no such curve, though single readings can be large or run the other way.

What follows are compounds tested against Lysine-specific demethylase 4A (Homo sapiens) (UniProt O75164) (assay: qHTS Assay for Inhibitors of JMJD2A-Tudor Domain). Conditions: AlphaScreen JMJD2A-Tudor / H3K4me3 peptide binding; series mostly up to 114 µM; activity change, negative = inhibition: at the top concentration.
Text: JMJD2A is a jumonji-domain-containing lysine demethylase that uses Fe(II) together with 2-OG to effect oxidative demethylation of histones. Methylation is one of many […] modification that affect epigenetic transcription. […] It is proposed that the functions of JmjD2A binding to the histones, is to maintain marks after they are installed and to spread the modifications by […], establishing a self-propagating cycle for rapid methylation over a large area of chromatin. […] Thus, small molecule targeting of the JMJD2A-tudor domain interaction with its target methylhistone mark is expected to enable sophisticated experiments probing the fine regulatory pathways leading to selective demethylation of a given methyllysine locus based on the methylation state of adjacent histone marks. A quantitative high throughput AlphaScreen has been developed to identify small molecule inhibitors based on a protocol published by NCGC and SGC [4].
Although AlphaScreen has significant advantages with its utility in a variety of epigenetic target assays, the primary screening data provided in this deposition should be used with caution due to the prevalence of screening artifacts. The top compound concentration tested was high (>100uM) in this assay, which increases number of actives and potential artifacts. An AlphaScreen counterscreen is highly recommended to be run against any putative actives to eliminate non-specific artifacts. Alternatively, one can use other AlphaScreen assays in PubChem to filter out promiscuous hits.
[1] Lee, J. et al. Distinct binding modes specify the recognition of methylated histone H3K4 and H4K20 by JMJD2A-tudor. Nat Struct Mol Biol. 15(1); 109-11. 2008. PMID: 18084306
[2] Yasgar, et al. Compound Management for Quantitative High-Throughput Screening. JALA. 2008 Apr;13(2):79-89. PMID: 18496600
[3] Inglese, et al. Quantitative high-throughput screening: a titration-based approach that efficiently identifies biological activities in large chemical libraries. Proc Natl Acad Sci. 1;103(31):11473-8. 2006. PMID: 16864780
[4] Quinn et al. A homogeneous method for investigation of methyl-dependent protein-protein interactions in epigenetics. Nucleic Acids Res., 38(2):e11. 2010. PMID: […]
[5] Baell,Holloway. New substructure filters for removal of pan assay interference compounds (PAINS) from screening libraries and for their exclusion in bioassays. J Med Chem. 53(7):2719-40. 2010. PMID: 20131845
NIH Molecular Libraries Probe Production Network [MLPCN]
NIH Chemical Genomics Center [NCGC]
Structural Genomics Consortium (SGC)
To each well of a 1,536w plate, 2ul of JMJD2A-Tudor (final 100nM) and 1ul biotinylated histone peptide methylated at Lys4 [b-H3(1-18)K4me3] (final 50nM) were added in 1x PBS buffer, pH 7.4, containing 0.01% Tween-20, using a nanoliter dispenser. Formation of a protein-peptide complex proceeded at room temperature for 30 min. A Kalypsys pin-tool transferred 23nl of library compound solution in DMSO to each well. Following a 30 min incubation of the protein-peptide complex with compounds at room temperature, a mixture of 40 µg/mL each streptavidin-coated donor and nickel chelate acceptor AlphaScreen beads (final 10 µg/mL) was added in a 1ul dispense for a final volume of 4ul, followed by a brief centrifugation (1000 rpm, 1 min). Plates were incubated protected from the light for 20 min at room temperature. Microplates were then read on an EnVision multilabel plate reader using the 1,536 plate HTS AlphaScreen aperture (excitation time 80 ms, measurement time 240 ms).
Further: nearly all actives have a fitted effect of over 50% in size.
On the % scale 0 is the no-effect control and ±100 the full control effect; potency means the concentration at half of the fitted maximal effect.

Lysine-specific demethylase 4A (Homo sapiens), sequence (O75164 whole entry, looked up, the tested form may be a part): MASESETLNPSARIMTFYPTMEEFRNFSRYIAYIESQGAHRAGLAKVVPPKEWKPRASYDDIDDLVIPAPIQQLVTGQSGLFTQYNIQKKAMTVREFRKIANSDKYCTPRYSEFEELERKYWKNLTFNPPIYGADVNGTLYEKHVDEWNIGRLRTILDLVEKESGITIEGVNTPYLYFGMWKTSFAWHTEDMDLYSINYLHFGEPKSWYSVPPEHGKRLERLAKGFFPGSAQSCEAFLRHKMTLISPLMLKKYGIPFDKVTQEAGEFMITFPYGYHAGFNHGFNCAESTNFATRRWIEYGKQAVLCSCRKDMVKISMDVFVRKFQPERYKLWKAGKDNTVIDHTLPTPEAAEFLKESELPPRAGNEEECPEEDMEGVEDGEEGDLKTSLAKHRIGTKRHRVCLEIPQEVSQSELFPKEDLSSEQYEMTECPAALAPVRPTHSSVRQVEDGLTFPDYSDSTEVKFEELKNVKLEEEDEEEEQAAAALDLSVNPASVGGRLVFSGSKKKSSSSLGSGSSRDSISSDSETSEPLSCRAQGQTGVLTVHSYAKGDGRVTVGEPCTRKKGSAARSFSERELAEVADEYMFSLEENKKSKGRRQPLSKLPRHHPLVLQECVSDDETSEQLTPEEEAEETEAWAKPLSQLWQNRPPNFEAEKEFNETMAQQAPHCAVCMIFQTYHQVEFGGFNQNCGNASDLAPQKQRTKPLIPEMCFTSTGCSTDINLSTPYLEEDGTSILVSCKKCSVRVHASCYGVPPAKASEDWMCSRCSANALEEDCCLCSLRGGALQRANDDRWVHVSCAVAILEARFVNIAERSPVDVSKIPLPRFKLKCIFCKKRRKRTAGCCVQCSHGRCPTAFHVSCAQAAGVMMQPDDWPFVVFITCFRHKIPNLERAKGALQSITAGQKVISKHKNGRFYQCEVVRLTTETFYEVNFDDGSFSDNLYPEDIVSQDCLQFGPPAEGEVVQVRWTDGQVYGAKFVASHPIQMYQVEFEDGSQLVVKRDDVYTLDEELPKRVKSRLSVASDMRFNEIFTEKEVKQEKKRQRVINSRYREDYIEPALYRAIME

First: CCOC(=O)Cc1ccc(NC(=O)Nc2c[nH]c(=O)[nH]c2=O)cc1
Second: CCOC(=O)Cc1csc(NC(=O)CSc2ccc(Br)cc2)n1
The “activity change, negative = inhibition” value of the first is lower: -8.28% for the first, 18.2% for the second.

Going from `CCCCN(CC)CCCNC(=O)Cn1ncc2c([nH]c3ccc(C)cc32)c1=O` to `Cc1ccc2oc(=O)c3cnn(CC(=O)NCc4ccccc4Cl)c3c2c1`, the “activity change, negative = inhibition” value rises from -26.9% to -22.5%.

First: CCCSc1ncc(Cl)c(C(=O)Nc2sc3c(c2C(=O)NCCOC)CCCC3)n1
Second: Cc1nnc(SCC(=O)NNC(=O)c2ccc(Cl)cc2)n1CC1CCCO1 (stereo not given)
The “activity change, negative = inhibition” value of the first is lower: -20.1% for the first, -2.01% for the second.

Compared with `Cc1ccc(NC(=S)N(CCCN2CCC(C)CC2)Cc2ccco2)cc1`, `Cc1ccccc1NC(=S)N(CCCN1CCOCC1)Cc1cccs1` is higher in “activity change, negative = inhibition” value: -28.5% for the first, -11.6% for the second.

Going from `O=c1[nH]c2cc(Br)ccc2n2cccc12` to `O=C1OC(C(=O)Nc2cccc(Br)c2)Cc2ccccc21` (stereo not given), the “activity change, negative = inhibition” value falls from 0.336% to -5.15%.

Going from `COc1cc(C(=O)N2CCN(c3ccc(Nc4ccc(C)cc4)nn3)CC2)cc(OC)c1OC` to `CCOc1ccc2oc(=O)cc(CN3CCN(C(=O)c4ccc(F)cc4)CC3)c2c1`, the “activity change, negative = inhibition” value rises from -20.8% to -17.9%.

First: COc1ccc(OC)c(CCNC(=O)CCCn2c(=O)c3cccn3c3cccnc32)c1
Second: COc1ccc(CCNC(=O)c2cc3cccc4c3n2CC(C)S4)c(OC)c1OC (stereo not given)
The “activity change, negative = inhibition” value of the first is higher: -6.23% for the first, -10.7% for the second.

Going from `O=C(Cn1c(=O)n(Cc2cccs2)c(=O)c2cccnc21)Nc1ccc(F)cc1` to `Cc1ccc(NC(=O)c2oc3ccccc3c2NC(=O)Cc2cccs2)cc1`, the “activity change, negative = inhibition” value rises from -9.09% to -5.96%.

First: CC(C)(C)n1c(=O)[nH]c2c(c1=O)CCC2
Second: CCCCc1nnc(NC(=O)CSc2nc(C)cc(=O)[nH]2)s1
The “activity change, negative = inhibition” value of the first is higher: 4.4% for the first, -18.6% for the second.

Going from `CCOc1cc(C(=O)NCCc2csc3nc(-c4ccc(C)cc4)nn23)cc(OCC)c1OCC` to `COc1cc2[nH]c(=O)n(Cc3ccc(C(=O)NCc4ccc(C)cc4)cc3)c(=O)c2cc1OC`, the “activity change, negative = inhibition” value falls from 3.3% to -8.53%.

Going from `NNC(=O)CSc1nnc(-c2ccccc2)n1-c1ccccc1` to `COc1ccc(C(=O)NC(=O)CSc2nnc(-c3ccco3)n2-c2ccccc2)cc1`, the “activity change, negative = inhibition” value rises from -15.9% to -4.05%.

Going from `Cc1cc(NC(=O)CSc2nnc(-c3ccco3)n2N)no1` to `Cc1cccc(C)c1NC(=O)CCCSc1nnc(-c2ccco2)n1-c1ccccc1`, the “activity change, negative = inhibition” value falls from -18.8% to -27.9%.

Going from `CCOC(=O)c1ccc(NC(=O)c2ncn(-c3ccccc3)n2)cc1` to `O=C(Nc1ccc(C(=O)OCc2cc(=O)n3nc(C4CC4)sc3n2)cc1)c1ccc(F)cc1`, the “activity change, negative = inhibition” value rises from -1.37% to 8.94%.

Compared with `NC1=NC(c2cc(F)cc(F)c2)n2c(nc3ccccc32)N1` (stereo not given), `Oc1ccccc1-c1nc(/C=C/c2ccc(F)cc2)no1` is higher in “activity change, negative = inhibition” value: -11.9% for the first, -4.81% for the second.

Compared with `COc1ccccc1NC(=O)c1cc(S(=O)(=O)NCCc2ccccc2)ccc1F`, `Cc1ccc(NC(=O)c2cccnc2C(=O)Nc2ccc(C)cc2)cc1` is higher in “activity change, negative = inhibition” value: -22.6% for the first, -17.7% for the second.

Compared with `Cn1c(=O)c(=O)n(C)c2cc(NC(=O)c3ccccc3Br)ccc21`, `CNC(=O)CN1C(=O)c2cccnc2Sc2ccccc21` is lower in “activity change, negative = inhibition” value: -0.685% for the first, -12.7% for the second.

First: CNC(=O)NC(=O)CSc1nnc(-c2ccc(F)cc2)n1CC1CCCO1 (stereo not given)
Second: CCN(C(=O)CSc1nnc(C)n2c1cc1occc12)c1ccccc1
The “activity change, negative = inhibition” value of the first is lower: -27.5% for the first, -21.2% for the second.

Going from `O=C(NCC(c1ccc(Cl)cc1)N1CCOCC1)c1ccccc1F` (stereo not given) to `COc1ccc2oc(=O)cc(CN3CCOCC3)c2c1`, the “activity change, negative = inhibition” value falls from 1.32% to -5.65%.

Going from `CCOC(=O)C1CCN(c2c(Nc3cc(C)cc(C)c3)c(=O)c2=O)CC1` to `CCOC(=O)C1CCN(c2ccc(C(=O)O)cc2[N+](=O)[O-])CC1`, the “activity change, negative = inhibition” value falls from 1.41% to -9.25%.

With `N#Cc1ccc(OC2=NS(=O)(=O)c3ccccc32)cc1` the “activity change, negative = inhibition” value was -12.8%.

For `Cc1ccc(NC(=S)N(CCCN2CCCC2)Cc2cccn2Cc2ccc(Cl)cc2)cc1`, the Potency was 50.1 µM (active).
For `Cc1ccc(N=C2NC(=O)/C(=C/C=C/c3ccco3)S2)cc1C`, the Potency was 39.8 µM (active).
For `O=c1[nH]n2c(=O)c3c([nH]c2c1N=Nc1ccccc1)CCC3`, the Potency was 50.1 µM (active).
With `COc1ccc(-c2nnc(SCC(=O)c3ccco3)n2-c2ccccc2)cc1` the Potency was 56.2 µM (active).
For `CCOc1ccc(-n2c(SCC(N)=O)nnc2-c2ccco2)cc1`, the Potency was 20 µM (active).
For `O=C(Nc1ccc(-n2ccnc2P(=O)(O)c2ccccc2)cc1)c1ccccc1Br`, the Potency was 8.91 µM (active).
`S=c1[nH]nc(-c2ccc(Cl)cc2)n1CC1CCCO1` (stereo not given) was tested, and the Potency was 8.91 µM (active).
With `CSc1n[nH]c(=S)n1N` the Potency was 17.8 µM (active).
In the case of `CCOC(=O)C1CCN(c2csc3ccc(C)cc3c2=O)CC1`, the Potency is reported as 17.8 µM (active).
For `CCOc1ccc(N(C)Cc2cc(=O)oc3ccc(OC)cc23)cc1`, the Potency was 14.1 µM (active).
`CCOC(=O)Cc1csc(NC(=O)CSc2nc(C)cc(=O)[nH]2)n1` was tested, and the Potency was 20 µM (active).
